# Assay results as given in publication PMC7862700, “An all-to-all approach to the identification of sequence-specific readers for epigenetic DNA modifications on cytosine”.
# Experiments:
# Test in all cases: DAPPL (digital affinity profiling via proximity ligation, sequencing); 10 mM Tris-HCl pH 7.5, 50 mM NaCl, 1 mM DTT, 4% glycerol, room temperature, 30 min; GST-TFs on glutathione beads, 16-mer random dsDNA library, 0.1% formaldehyde crosslink after washing; high values mean tight binding
# Conditions in all cases: protein: recombinant; tags: N-terminal GST; dsDNA, one strand shown
# [1] = target: T1, FLI1 (Homo sapiens, UniProt Q01543 1-452)
# T1 sequence: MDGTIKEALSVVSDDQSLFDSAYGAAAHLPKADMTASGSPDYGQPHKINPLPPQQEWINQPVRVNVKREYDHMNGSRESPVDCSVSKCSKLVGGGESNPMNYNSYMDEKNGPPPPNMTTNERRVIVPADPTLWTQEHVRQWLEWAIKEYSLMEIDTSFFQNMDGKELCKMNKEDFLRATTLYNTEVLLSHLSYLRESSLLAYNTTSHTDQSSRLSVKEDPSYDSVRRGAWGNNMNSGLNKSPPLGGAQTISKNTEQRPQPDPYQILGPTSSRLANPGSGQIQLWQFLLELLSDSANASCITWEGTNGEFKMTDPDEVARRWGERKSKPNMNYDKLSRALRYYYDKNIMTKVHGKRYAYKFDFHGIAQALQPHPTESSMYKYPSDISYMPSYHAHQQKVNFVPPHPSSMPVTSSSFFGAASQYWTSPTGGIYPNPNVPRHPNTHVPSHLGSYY
# Outline: (§1)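 Binding signal is each hexamer's read frequency for a factor divided by its frequency in the tag-only sample. The factors were GST-fused human transcription factors from yeast, captured on glutathione beads, DNA-barcoded and pooled with that sample. Pools were incubated with 200 nmole of a random double-stranded 16-mer DNA library in Tris/NaCl/DTT/glycerol buffer at room temperature for 30 min, then washed, crosslinked with 0.1% formaldehyde, proximity-ligated with BsaI/T4 ligase (1 h, 37 °C), PCR-amplified and sequenced on an Illumina NextSeq500.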
# [2] = target: T2, ELK1 (Homo sapiens, UniProt P19419 1-428)
# T2 sequence: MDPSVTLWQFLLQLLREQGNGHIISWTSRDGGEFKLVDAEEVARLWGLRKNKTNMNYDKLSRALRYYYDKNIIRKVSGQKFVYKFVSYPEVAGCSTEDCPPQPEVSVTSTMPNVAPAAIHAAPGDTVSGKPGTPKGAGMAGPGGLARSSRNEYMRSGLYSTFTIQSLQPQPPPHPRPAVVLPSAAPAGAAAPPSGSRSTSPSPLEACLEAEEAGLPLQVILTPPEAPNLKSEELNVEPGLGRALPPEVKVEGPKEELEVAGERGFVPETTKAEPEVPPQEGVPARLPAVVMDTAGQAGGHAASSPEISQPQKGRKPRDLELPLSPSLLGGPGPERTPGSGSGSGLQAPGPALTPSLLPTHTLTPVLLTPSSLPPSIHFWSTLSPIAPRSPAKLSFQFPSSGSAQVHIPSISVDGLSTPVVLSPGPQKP
# Outline: as §1
# [3] = target: T3, GABPA (Homo sapiens, UniProt Q06546 1-454)
# T3 sequence: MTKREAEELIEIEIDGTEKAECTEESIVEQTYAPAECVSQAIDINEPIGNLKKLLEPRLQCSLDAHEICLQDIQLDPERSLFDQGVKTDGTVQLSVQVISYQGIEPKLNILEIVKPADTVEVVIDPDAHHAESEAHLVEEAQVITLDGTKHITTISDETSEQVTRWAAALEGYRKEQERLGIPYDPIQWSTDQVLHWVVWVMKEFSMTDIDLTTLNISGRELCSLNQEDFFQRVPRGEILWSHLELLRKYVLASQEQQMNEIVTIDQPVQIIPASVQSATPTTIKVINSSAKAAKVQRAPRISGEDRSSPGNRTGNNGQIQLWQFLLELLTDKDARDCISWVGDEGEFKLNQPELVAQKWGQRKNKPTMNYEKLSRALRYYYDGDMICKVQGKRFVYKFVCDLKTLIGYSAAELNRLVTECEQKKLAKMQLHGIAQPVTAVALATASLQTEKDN
# Outline: as §1
# [4] = target: T4, ERG (Homo sapiens, UniProt P11308 1-479)
# T4 sequence: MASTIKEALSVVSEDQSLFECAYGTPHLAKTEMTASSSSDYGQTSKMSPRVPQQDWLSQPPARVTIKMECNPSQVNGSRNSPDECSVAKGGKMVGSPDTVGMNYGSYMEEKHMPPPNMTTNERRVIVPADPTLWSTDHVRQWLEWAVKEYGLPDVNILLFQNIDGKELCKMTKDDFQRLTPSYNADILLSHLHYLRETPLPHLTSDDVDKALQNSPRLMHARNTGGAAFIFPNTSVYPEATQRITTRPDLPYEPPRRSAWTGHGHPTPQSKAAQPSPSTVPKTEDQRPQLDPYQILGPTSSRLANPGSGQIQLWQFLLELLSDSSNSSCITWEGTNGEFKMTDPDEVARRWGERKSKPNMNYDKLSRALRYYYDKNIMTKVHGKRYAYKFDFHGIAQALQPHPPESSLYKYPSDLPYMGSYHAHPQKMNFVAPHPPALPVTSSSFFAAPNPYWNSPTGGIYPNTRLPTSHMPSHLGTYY
# Outline: as §1
# [5] = target: ELF1 (Homo sapiens, UniProt P32519 1-619)
# Outline: as §1
# [6] = target: T5, EHF (Homo sapiens, UniProt Q9NZC4 1-300)
# T5 sequence: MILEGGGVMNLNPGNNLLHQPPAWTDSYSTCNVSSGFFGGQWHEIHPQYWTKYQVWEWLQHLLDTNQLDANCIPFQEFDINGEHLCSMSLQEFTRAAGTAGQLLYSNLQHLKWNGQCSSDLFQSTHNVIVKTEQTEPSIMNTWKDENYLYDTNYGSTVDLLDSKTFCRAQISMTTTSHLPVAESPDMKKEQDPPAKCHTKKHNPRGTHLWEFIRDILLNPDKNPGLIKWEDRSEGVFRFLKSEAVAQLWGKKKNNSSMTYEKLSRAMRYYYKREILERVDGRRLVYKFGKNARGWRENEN
# Outline: as §1
# [7] = target: SPI1 (Homo sapiens, UniProt P17947 1-270)
# Outline: as §1
# [8] = target: SPIB (Homo sapiens, UniProt Q01892 1-262)
# Outline: as §1
# [9] = target: T6, ELK3 (Homo sapiens, UniProt P41970 1-407)
# T6 sequence: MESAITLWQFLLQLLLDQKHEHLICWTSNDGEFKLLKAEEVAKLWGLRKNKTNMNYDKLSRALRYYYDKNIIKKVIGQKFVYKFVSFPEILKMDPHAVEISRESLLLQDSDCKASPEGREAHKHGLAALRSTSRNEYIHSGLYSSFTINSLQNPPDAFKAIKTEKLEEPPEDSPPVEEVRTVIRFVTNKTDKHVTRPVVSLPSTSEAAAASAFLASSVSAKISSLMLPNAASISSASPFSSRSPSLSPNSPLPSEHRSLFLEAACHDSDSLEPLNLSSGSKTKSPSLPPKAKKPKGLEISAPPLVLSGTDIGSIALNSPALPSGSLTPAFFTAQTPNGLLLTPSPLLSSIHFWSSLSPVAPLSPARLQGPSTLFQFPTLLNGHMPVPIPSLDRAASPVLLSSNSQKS
# Outline: as §1
# Sequence of ELF1 (P32519 whole entry): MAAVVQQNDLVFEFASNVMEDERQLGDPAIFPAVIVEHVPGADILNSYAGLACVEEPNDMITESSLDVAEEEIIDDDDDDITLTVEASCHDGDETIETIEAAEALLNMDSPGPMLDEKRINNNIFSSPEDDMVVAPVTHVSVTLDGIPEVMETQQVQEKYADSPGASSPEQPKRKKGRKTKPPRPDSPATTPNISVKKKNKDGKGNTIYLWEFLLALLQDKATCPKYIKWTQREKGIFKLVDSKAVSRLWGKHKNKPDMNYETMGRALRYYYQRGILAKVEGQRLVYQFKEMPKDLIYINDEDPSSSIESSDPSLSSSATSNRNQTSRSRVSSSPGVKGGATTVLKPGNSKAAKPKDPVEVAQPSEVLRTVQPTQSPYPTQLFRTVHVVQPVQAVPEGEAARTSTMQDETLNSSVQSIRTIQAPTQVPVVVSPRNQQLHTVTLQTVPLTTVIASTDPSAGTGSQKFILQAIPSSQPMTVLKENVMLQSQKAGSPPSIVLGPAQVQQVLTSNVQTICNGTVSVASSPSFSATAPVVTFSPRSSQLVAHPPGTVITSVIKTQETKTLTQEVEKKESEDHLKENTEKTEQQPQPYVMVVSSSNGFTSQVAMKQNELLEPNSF
# Sequence of SPIB (Q01892 whole entry): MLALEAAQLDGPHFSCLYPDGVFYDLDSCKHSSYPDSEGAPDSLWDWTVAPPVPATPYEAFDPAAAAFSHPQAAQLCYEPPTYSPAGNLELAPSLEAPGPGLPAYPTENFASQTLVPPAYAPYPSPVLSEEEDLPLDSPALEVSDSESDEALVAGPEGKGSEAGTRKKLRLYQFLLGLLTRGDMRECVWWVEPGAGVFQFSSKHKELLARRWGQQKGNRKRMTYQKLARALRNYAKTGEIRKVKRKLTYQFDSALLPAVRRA
sequence,measurement,setting,value
ACCTGG,binding signal,[1],"1.25 fold enrichment (6-mer frequency, TF over GST control)"
same,binding signal,[2],"1.28 fold enrichment (6-mer frequency, TF over GST control)"
same,binding signal,[3],"1.25 fold enrichment (6-mer frequency, TF over GST control)"
same,binding signal,[4],"1.25 fold enrichment (6-mer frequency, TF over GST control)"
same,binding signal,[5],"1.25 fold enrichment (6-mer frequency, TF over GST control)"
same,binding signal,[6],"1.22 fold enrichment (6-mer frequency, TF over GST control)"
same,binding signal,[7],"1.2 fold enrichment (6-mer frequency, TF over GST control)"
same,binding signal,[8],"1.31 fold enrichment (6-mer frequency, TF over GST control)"
same,binding signal,[9],"1.23 fold enrichment (6-mer frequency, TF over GST control)"
TCCCCG,binding signal,[1],"1.15 fold enrichment (6-mer frequency, TF over GST control)"
same,binding signal,[2],"1.22 fold enrichment (6-mer frequency, TF over GST control)"
same,binding signal,[3],"1.32 fold enrichment (6-mer frequency, TF over GST control)"
same,binding signal,[4],"1.2 fold enrichment (6-mer frequency, TF over GST control)"
same,binding signal,[5],"1.23 fold enrichment (6-mer frequency, TF over GST control)"
same,binding signal,[6],"1.35 fold enrichment (6-mer frequency, TF over GST control)"
same,binding signal,[7],"1.18 fold enrichment (6-mer frequency, TF over GST control)"
same,binding signal,[8],"1.13 fold enrichment (6-mer frequency, TF over GST control)"
same,binding signal,[9],"1.13 fold enrichment (6-mer frequency, TF over GST control)"
AACATG,binding signal,[1],"1.24 fold enrichment (6-mer frequency, TF over GST control)"
same,binding signal,[2],"1.21 fold enrichment (6-mer frequency, TF over GST control)"
same,binding signal,[3],"1.15 fold enrichment (6-mer frequency, TF over GST control)"
same,binding signal,[4],"1.16 fold enrichment (6-mer frequency, TF over GST control)"
same,binding signal,[5],"1.22 fold enrichment (6-mer frequency, TF over GST control)"
same,binding signal,[6],"1.05 fold enrichment (6-mer frequency, TF over GST control)"
same,binding signal,[7],"1.15 fold enrichment (6-mer frequency, TF over GST control)"
same,binding signal,[8],"1.16 fold enrichment (6-mer frequency, TF over GST control)"
same,binding signal,[9],"1.19 fold enrichment (6-mer frequency, TF over GST control)"
CGCCTA,binding signal,[1],"1.17 fold enrichment (6-mer frequency, TF over GST control)"
same,binding signal,[2],"1.19 fold enrichment (6-mer frequency, TF over GST control)"
same,binding signal,[3],"1.15 fold enrichment (6-mer frequency, TF over GST control)"
same,binding signal,[4],"1.14 fold enrichment (6-mer frequency, TF over GST control)"
same,binding signal,[5],"1.16 fold enrichment (6-mer frequency, TF over GST control)"
same,binding signal,[6],"1.23 fold enrichment (6-mer frequency, TF over GST control)"
same,binding signal,[7],"1.13 fold enrichment (6-mer frequency, TF over GST control)"
same,binding signal,[8],"1.22 fold enrichment (6-mer frequency, TF over GST control)"
same,binding signal,[9],"1.24 fold enrichment (6-mer frequency, TF over GST control)"
CTATAG,binding signal,[1],"1.09 fold enrichment (6-mer frequency, TF over GST control)"
same,binding signal,[2],"1.05 fold enrichment (6-mer frequency, TF over GST control)"
same,binding signal,[3],"1.11 fold enrichment (6-mer frequency, TF over GST control)"
same,binding signal,[4],"1.01 fold enrichment (6-mer frequency, TF over GST control)"
same,binding signal,[5],"1.09 fold enrichment (6-mer frequency, TF over GST control)"
same,binding signal,[6],"1.03 fold enrichment (6-mer frequency, TF over GST control)"
same,binding signal,[7],"1.08 fold enrichment (6-mer frequency, TF over GST control)"
same,binding signal,[8],"1.07 fold enrichment (6-mer frequency, TF over GST control)"
same,binding signal,[9],"1.08 fold enrichment (6-mer frequency, TF over GST control)"
ACCGCC,binding signal,[1],"1.38 fold enrichment (6-mer frequency, TF over GST control)"
same,binding signal,[2],"1.23 fold enrichment (6-mer frequency, TF over GST control)"
same,binding signal,[3],"1.35 fold enrichment (6-mer frequency, TF over GST control)"
same,binding signal,[4],"1.27 fold enrichment (6-mer frequency, TF over GST control)"
same,binding signal,[5],"1.29 fold enrichment (6-mer frequency, TF over GST control)"
same,binding signal,[6],"1.36 fold enrichment (6-mer frequency, TF over GST control)"
same,binding signal,[7],"1.19 fold enrichment (6-mer frequency, TF over GST control)"
same,binding signal,[8],"1.13 fold enrichment (6-mer frequency, TF over GST control)"
same,binding signal,[9],"1.3 fold enrichment (6-mer frequency, TF over GST control)"
CTCGCT,binding signal,[1],"1.81 fold enrichment (6-mer frequency, TF over GST control)"
same,binding signal,[2],"1.67 fold enrichment (6-mer frequency, TF over GST control)"
same,binding signal,[3],"1.72 fold enrichment (6-mer frequency, TF over GST control)"
same,binding signal,[4],"1.63 fold enrichment (6-mer frequency, TF over GST control)"
same,binding signal,[5],"1.75 fold enrichment (6-mer frequency, TF over GST control)"
same,binding signal,[6],"1.6 fold enrichment (6-mer frequency, TF over GST control)"
same,binding signal,[7],"1.54 fold enrichment (6-mer frequency, TF over GST control)"
same,binding signal,[8],"1.81 fold enrichment (6-mer frequency, TF over GST control)"
same,binding signal,[9],"1.41 fold enrichment (6-mer frequency, TF over GST control)"
